Experimental data as given in PubChem BioAssay (NCI).
Several values for one entry are separate records, joined by “and”; a condition that tells them apart may be missing. Identical values can stand only once. Compounds without any hit were thinned out: in the full panel of roughly 79,000, 15% have a hit. No stated cut-off is given here; in the data, active means growth inhibition above about 70%; inactive means the rest.

Key:
[1] = NCI Yeast Anticancer Drug Screen. Data for the rad50 strain (AID 155);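 further: 0% = growth of vehicle-only cultures of the same strain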; settings: S. cerevisiae rad50 strain growth inhibition; at 50.0 µM; active compounds read high
Summary of the method: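 Relative growth inhibition (compound vs vehicle) was measured in yeast with a defined repair-gene alteration.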

[2] = NCI Yeast Anticancer Drug Screen. Data for the mec2-1 strain (AID 157); settings: S. cerevisiae mec2-1 strain, at 50.0 µM, active compounds read high
Summary of the method: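 Vehicle-treated cultures served as reference for growth inhibition of compound-exposed mec2-1 yeast.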

[3] = NCI Yeast Anticancer Drug Screen. Data for the sgs1 mgt1 strain (AID 161);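 further: 0% = growth of cultures given vehicle only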; settings: S. cerevisiae sgs1 mgt1 strain, at 50.0 µM, active compounds read high
Summary of the method: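 Test agents were incubated with a DNA-repair-mutant yeast strain. Growth was then read and compared against vehicle-treated controls.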

[4] = NCI Yeast Anticancer Drug Screen. Data for the cln2 rad14 strain (AID 165);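 further: 0% = growth equal to vehicle treated cultures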; settings: S. cerevisiae cln2 rad14 strain, at 50.0 µM, active compounds read high
Summary of the method: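 Each compound was tested on cln2 rad14 yeast. Inhibition of growth was calculated against vehicle-exposed controls.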

[5] = NCI Yeast Anticancer Drug Screen. Data for the bub3 strain (AID 167); settings: S. cerevisiae bub3 mutant strain, at 50.0 µM, active compounds read high
Summary of the method: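 Screening used yeast with an engineered genetic alteration affecting cell cycle control. Compound-exposed cultures were compared with vehicle cultures, and reduced growth was taken as inhibition.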

[6] = NCI Yeast Anticancer Drug Screen. Data for the mlh1 rad18 strain (AID 175); settings: S. cerevisiae mlh1 rad18 strain growth inhibition; at 50.0 µM; active compounds read high
Summary of the method: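 Vehicle-treated cultures served as the reference for growth inhibition in a yeast strain carrying DNA damage repair alterations exposed to each compound.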

Measured: growth inhibition

Cc1cccc(N)c1
inactive: [1] 6.5% | [2] -6.75% | [3] 1.35% | [4] 5.65% | [5] 14.2% | [6] 10.4%

O=C(Nc1ccc(N(CCCl)CCCl)cc1)Oc1ccc(C(=O)O)cc1
inactive: [1] 6.75% | [2] 6% | [3] 10.1% | [4] 9.3% | [5] 15.2% | [6] 20.5%

CN1C(=O)N(C)C(O)C(Cl)(Br)C1=O (stereo unspecified)
inactive: [1] -0.5% | [2] 2.5% | [3] 7.3% | [4] 26.2% | [5] 5.9% | [6] 12.7%

CN(C)CCC(=O)c1ccccc1
inactive: [1] 3.05% and -40.5% | [2] 0.7% and 11.3% | [3] 5.85% and -7.35% | [4] -0.6% and -27.6% | [5] 4.35% and -1.8% | [6] 4.4% and 10.6%

CN(N=O)c1ccc([N+](=O)[O-])cc1
inactive: [1] 26.2% | [2] 26.4% | [3] 15.8% | [4] 18.2% | [5] 24.4% | [6] 28.1%

O=[N+]([O-])CCCCl
inactive: [1] 2.05% | [2] -3.05% | [3] -3.05% | [4] -7.95% | [5] 1.85% | [6] 2.35%

CNC(Cc1ccccc1)c1cccc(O)c1 (stereo unspecified)
inactive: [1] 4.5% | [2] -6.2% | [3] -1.3% | [4] -24.9% | [5] 0.4% | [6] -5.15%

[NH-]C(CCC(N)=O)C(=O)O.[NH-]C(CCC(N)=O)C(=O)O.[Zn+2] (stereo unspecified)
inactive: [1] -23.1% | [2] -22.9% | [3] -27.1% | [4] 13.3% | [5] -26.6% | [6] -38.2%

ClC1CC2OC(Cl)CC2O1 (stereo unspecified)
inactive: [1] 5.2% | [2] 1.05% | [3] -19.1% | [4] -20.9% | [5] 0.4% | [6] 1.15%

CC(=O)c1ccc(N2CCNCC2)cc1
inactive: [1] -27.6% | [2] -49.8% | [3] -3.95% | [4] 16.6% | [5] -14.2% | [6] -22.1%

O=P1(c2ccccc2)NC2CCCCC2N1 (stereo unspecified)
inactive: [1] 24.2% | [2] -8.05% | [3] -5.3% | [4] -87% | [5] -0.9% | [6] 2.95%
